Bioassay records as filed in PubChem.
697 NFkB inh = lowers PMA/ionomycin-induced NF-kB signal in 697 B cells; 697 B-cell NF-kB luciferase reporter, 16 h; inhibition, % at 4 µM; actives 0.33% (n = 330,000); AID 435022; in the data active = inhibition above about 35%
Mdm2-MdmX inh = human Mdm2/MdmX binding inhibition; SaOS-2 split-luciferase Mdm2/MdmX complementation, luminescence; inhibition, % at 8 µM; O15151+Q00987; actives 3% (n = 330,000);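 active = inhibition of at least 50% at 8 µM in the primary screen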
Target sequence (O15151 whole entry, looked up): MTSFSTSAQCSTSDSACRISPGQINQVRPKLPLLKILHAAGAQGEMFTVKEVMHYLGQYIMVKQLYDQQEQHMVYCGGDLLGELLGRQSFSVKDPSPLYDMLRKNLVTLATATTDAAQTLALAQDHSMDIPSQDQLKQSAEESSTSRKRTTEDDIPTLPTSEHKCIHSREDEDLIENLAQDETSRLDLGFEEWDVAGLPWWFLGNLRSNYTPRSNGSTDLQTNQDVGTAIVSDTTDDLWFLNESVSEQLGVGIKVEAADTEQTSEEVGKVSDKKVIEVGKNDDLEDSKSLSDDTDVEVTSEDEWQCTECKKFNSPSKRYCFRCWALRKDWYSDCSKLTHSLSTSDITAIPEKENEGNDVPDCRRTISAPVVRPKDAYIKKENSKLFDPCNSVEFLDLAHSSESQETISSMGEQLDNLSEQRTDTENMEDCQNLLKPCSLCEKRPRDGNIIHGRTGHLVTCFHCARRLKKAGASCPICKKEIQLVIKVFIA
Target sequence (Q00987 whole entry, looked up): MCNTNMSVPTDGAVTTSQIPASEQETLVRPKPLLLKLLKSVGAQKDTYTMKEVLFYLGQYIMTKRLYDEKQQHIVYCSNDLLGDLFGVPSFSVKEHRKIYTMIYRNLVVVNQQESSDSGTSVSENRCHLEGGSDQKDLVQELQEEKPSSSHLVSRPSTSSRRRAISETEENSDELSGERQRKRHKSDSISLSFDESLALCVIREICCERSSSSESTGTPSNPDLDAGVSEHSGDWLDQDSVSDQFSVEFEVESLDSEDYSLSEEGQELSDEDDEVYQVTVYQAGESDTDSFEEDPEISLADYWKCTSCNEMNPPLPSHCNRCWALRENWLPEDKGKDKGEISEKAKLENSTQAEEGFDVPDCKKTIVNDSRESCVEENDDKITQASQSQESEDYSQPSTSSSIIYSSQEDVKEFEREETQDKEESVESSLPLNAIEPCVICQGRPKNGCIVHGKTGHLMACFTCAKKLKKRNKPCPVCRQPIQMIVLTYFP
Shn3 inh set2 = inhibitors of Schnurri-3 3'UTR reporter in osteoblasts; Clone20 osteoblast Shn3 3'UTR firefly luciferase, 24 h; inhibition, % at 12.5 µM; actives 0.52% (n = 360,000);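 active = mean inhibition of at least 75% with every replicate also reaching 75%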;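 note: 0% = median of neutral control wells and 100% = pilot-screen positive control compound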
Jurkat NFkB inh = inhibitors of the PMA/ionomycin-induced NF-kB reporter in Jurkat cells; actives 0.53% (n = 330,000); PMA/ionomycin-induced NF-kB luciferase reporter, luminescence; inhibition, % at 4 µM; AID 435003; in the data active = inhibition above about 50%
Gli-Sufu antag = blocks Gli-Sufu signaling in a luciferase reporter. actives 0.74% (n = 340,000). inhibition, % at 5 µM. Sufu-KO-LIGHT fibroblasts, Gli luciferase reporter luminescence;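 active = inhibition above about 55%, limit read from the data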;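 note: 0% = DMSO-treated cells and 100% = wells with medium but no cells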
Mdm2 MdmX conf = human Mdm2/MdmX binding inhibition, confirmed; actives 55% (n = 10,000); inhibition, % at 8 µM; shares compounds with Mdm2-MdmX inh; AID 489028; luminescent assay; in the data active = inhibition above about 40%
Full FLuc ctr = counter-screen for Mdm2/MdmX inhibitors: full-length luciferase; shares compounds with Mdm2-MdmX inh; SaOS-2 full-length luciferase counterscreen, luminescence; inhibition, % at 8 µM; actives 77% (n = 6,200);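 active = mean inhibition at 8 µM reaching about 37%, which flags the compound as non-specific, limit read from the data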;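 note: p53-null SaOS-2 cells with luciferase driven by a doxycycline-inducible promoter; compound on cells about two nights before reading with doxycycline added after day one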
Numbers without * were called inactive; ? = inconclusive; nt = not tested or not shown. An excerpt weighted towards active compounds, which were near 3.8% of everything screened.

SMILES	697 NFkB inh	Mdm2-MdmX inh	Shn3 inh set2	Jurkat NFkB inh	Gli-Sufu antag	Mdm2 MdmX conf	Full FLuc ctr
Cc1cc(NC(=O)C2CCCC2)n(-c2nc3ccccc3[nH]2)n1	-5	53*	15	10	2	41*	63*
CC[C@]1(c2ccccc2OC)ON(c2ccccc2C(F)(F)F)C1=O	2	90*	nt	0	-22	84*	35
Cc1c(C(=O)O)[nH]c2c1C(=O)CC(c1ccc(C(C)(C)C)cc1)C2 (centres undefined)	-12	-9	-53	0	1	nt	nt
Cc1cccc(CC(=O)NCCS(=O)(=O)N2CCN(c3cccc(Cl)c3)CC2)c1	6	22	-8	3	-5	nt	nt
CCOc1ccc(CN2CCN(CC(O)Cn3c4ccccc4c4ccccc43)CC2)cc1 (centres undefined)	2	89*	-16	0	-6	72*	36
CC1=C(/C=C/C(C)=C/C=C/C(C)=C\C(=O)O)C(C)(C)CCC1	-173	60*	-8	10	17	49*	45*
COc1ccc(OC)c(NC(=O)CSc2ccc(-c3cccnc3)nn2)c1	-3	21	10	32	0	nt	nt
CCCCN(CCCC)CCNC(=O)c1cn(CC)c2ccc(S(=O)(=O)N3CCc4ccccc4C3)cc2c1=O	-4	72*	4	-6	45	24	nt
Cc1cc([N+](=O)[O-])cc(/C=N\NC(=O)C2COc3ccccc3O2)c1O (centres undefined)	14	52*	5	8	-7	40*	28
CCCC(=O)NC(c1ccc(Cl)cc1Cl)c1ccc2cccnc2c1O (centres undefined)	-41	81*	92*	47	89*	85*	55*
Cc1ccc(O)c(CNCCNCc2cc(C)ccc2O)c1	-6	73*	25	29	19	52*	33
COc1ccc(CCC2(C)NC(=O)N(C(C)C(=O)N3c4ccccc4CC3C)C2=O)cc1 (centres undefined)	-14	7	24	-15	0	nt	nt
COc1ccc(C2NCCc3c2[nH]c2ccccc32)cc1COc1ccc(F)cc1 (centres undefined)	22	69*	-28	-4	10	37	nt
CC(C)COC(=O)N1CCCC(c2cc(C(=O)Nc3ccccc3Cl)no2)C1 (centres undefined)	nt	nt	9	nt	nt	nt	nt
O=C(C1CCC(C(=O)N2CCc3ccccc32)CC1)N1CCc2ccccc21 (centres undefined)	-19	5	18	-11	0	nt	nt
CC(C)N(C(=O)[C@H]1CC(CC(=O)NCc2cccc(C(F)(F)F)c2)C(=O)N2CCc3c([nH]c4ccccc34)[C@]12C)C(C)C (some centres undefined)	6	64*	14	8	3	-2	nt
CCCCCCOC(=O)C[N+](C)(C)CCOC1CC2CCC1(C)C2(C)C (centres undefined)	14	67*	25	14	-3	74*	18
O=C(CCl)N1N=C(c2cccs2)CC1c1ccco1 (centres undefined)	-55	100*	-19	0	1	99*	53*
COc1ccc(S(=O)(=O)N2CCC(C(=O)N[C@H](C(=O)NC3CCCC3)C(C)C)CC2)cc1	11	8	3	6	-6	nt	nt
COc1cccc(C(=O)Nc2cccc(-c3nnc(-c4ccco4)o3)c2)c1	-30	39	-6	-5	-24	nt	nt
O=C1/C(=C/c2ccc(F)cc2)SC(=S)N1CC(=O)N1CCCCC1c1cccnc1 (centres undefined)	-5	74*	2	-9	3	35	nt
COc1ccc(C(=O)Nc2cc(C)nn2-c2nc3ccccc3[nH]2)c(OC)c1	-6	51*	12	7	-3	33	nt
c1cc2c(cc1C1CCCCC1)c1c3n2CCCNC3CCC1 (centres undefined)	12	98*	-2	6	14	48*	2
CC(OC(=O)CN1C(=O)NC2(CCCC2)C1=O)C(=O)Nc1cccc(Cl)c1 (centres undefined)	-13	45	-18	9	-5	nt	nt
Cc1ccc2c(c1)-n1c(nc3ccccc3c1=O)C(CC(C)C)NC2=O (centres undefined)	3	-23	nt	8	nt	nt	nt
SMILES	697 NFkB inh	Mdm2-MdmX inh	Shn3 inh set2	Jurkat NFkB inh	Gli-Sufu antag	Mdm2 MdmX conf	Full FLuc ctr
CCOc1cc(/C=N/NC(N)=O)cc(Br)c1OCc1ccccc1F	18	3	14	18	4	nt	nt
C=CCc1cccc(/C=N/NC(=O)CCCNc2ccc(C)cc2)c1O	nt	nt	24	nt	-6	nt	nt
COc1ccccc1N(C(=O)c1snc(C(N)=O)c1N)C(C(=O)NCc1ccccc1)c1ccc(O)cc1 (centres undefined)	10	-2	-15	-2	1	nt	nt
CCOCCCn1c(SCC(=O)Nc2ccc3[nH]c(=O)[nH]c3c2)nc2ccccc2c1=O	-12	-11	-13	-4	-11	nt	nt
COC[C@@H]1CCCN1[C@@H]1CS(=O)(=O)N[C@H]1COCc1ccccc1	nt	nt	5	nt	nt	nt	nt
COc1ccc2c(c1)C1(Nc3ccccc3-c3nc4ccccc4n31)C(=O)N2C (centres undefined)	-26	76*	-1	-10	12	81*	46*
Cc1cc(N2CCOCC2)nc(-c2ccccc2O)n1	-25	15	-13	-5	-8	nt	nt
O=C1C2C3CC(C(Br)C3Br)C2C(=O)N1c1nccs1 (centres undefined)	18	15	-7	9	8	nt	nt
COc1ccc(-c2oc(NC(=O)CCl)c(C#N)c2-c2ccc(OC)cc2)cc1	26	98*	nt	9	-7	65*	55*
COc1ccc(-n2nc3c(N4CCC(C(=O)NCC(C)c5ccccc5)CC4)nnc(C)c3c2C)cc1 (centres undefined)	18	70*	?	23	28	7	nt
COc1ccc(NS(=O)(=O)c2ccc3c(c2)NC(=O)CO3)cc1	12	5	-18	-8	-10	nt	nt
O=c1cc(Nc2ccc3c(c2)OCCO3)[nH]c(=O)n1C1CCCCC1	23	55*	12	43	-21	53*	58*
C=CC[C@H](CC(=O)NCCO)C(=O)NC[C@@H](OC(=O)[C@@H](CC=C)Cc1ccc(F)cc1)c1ccccc1	-19	26	-7	-1	-4	nt	nt
COc1ccc2c(c1OC)C(=O)N1c3ccccc3SC21 (centres undefined)	-101	-134	-49	-92	-16	nt	nt
Nc1ccc(-c2nc3cc(N)ccc3o2)cc1	-134	-99	-33	-104	-69	nt	nt
Cc1ncc(CO)c(/C=N/NC(=O)c2cc3c(s2)CCCC3)c1O	-12	58*	91*	9	7	42*	51*
CC1CC(C)CN(C(=O)CN2C(=O)NC3(CCCCCC3)C2=O)C1 (centres undefined)	21	14	-35	7	-3	nt	nt
COc1ccc2c(c1)CCc1c(C(=O)N(C)c3ccccc3)noc1-2	-48	-40	-28	-43	-13	nt	nt
CC(=O)Nc1ccccc1NC(=O)c1cc(C)ccc1C	1	4	1	3	-4	nt	nt
CCc1ccc(-c2cc3c(=O)n(CC(=O)NCCCN4CCC(Cc5ccccc5)CC4)nc(C)n3n2)cc1	-35	100*	79	23	20	99*	53*
COc1cccc2sc3cc(C#CC4(O)CCCCC4)ccc3c(=O)c12	-136	0	-98	-11	13	nt	nt
